Our source for the AC50 and outcome values is PubChem BioAssay (EPA / NIEHS).

Each structure is given as a SMILES string. “And” between values parts separate entries of the source, which are not always exact repeats. Equal values may be shown once. Where a structure was tested more than once in an assay, its records may differ in their call. The source made the active and inactive calls. Rule for the calls: active = hit-call score of the fitted dose curve at least 0.9, where 1 is the maximum; inactive = score below 0.9.

The assay in a line: ATG_VDRE_CIS: Attagene CIS-FACTORIAL HepG2 Assay for human Vitamin D Receptor Element (VDRE) (AID 2282968). As to conditions: HepG2 VDRE cis-reporter transcription, actives raise or lower the signal. Here is the method:
ATG_CIS is a cell-based, multiplexed-readout assay that uses HepG2, a human liver cell line, with measurements taken at 24 hours after chemical dosing in a 24-well plate.ATG_VDRE_CIS is one of 52 assay component(s) measured or calculated from the ATG_CIS assay. It is designed to make measurements of mRNA induction, a form of inducible reporter, as detected with fluorescence intensity signals by Reverse transcription polymerase chain reaction (RT-PCR) and Capillary electrophoresis technology.Data from the assay component ATG_VDRE_CIS was analyzed into 1 assay endpoint. This assay endpoint, ATG_VDRE_CIS, was analyzed with bidirectional fitting relative to DMSO as the negative control and baseline of activity. Using a type of inducible reporter, measures of mRNA for gain or loss-of-signal activity can be used to understand the reporter gene at the transcription factor-level as they relate to the gene VDR. Furthermore, this assay endpoint can be referred to as a primary readout, because this assay has produced multiple assay endpoints where this one serves a reporter gene function. To generalize the intended target to other relatable targets, this assay endpoint is annotated to the nuclear receptor intended target family, where the subfamily is non-steroidal.
Human liver HepG2 cells are transiently transfected with multiple reporter transcription units (MRTUs) in 6-well plates using FuGene 6 reagent (Roche; 3 ml FuGene/1 mg DNA). The MRTU constructs are regulated by a cis-regulating element (promoter). […] A major difference between the CIS and TRANS system is that in CIS activities of endogenous TFs are measured, whereas the TRANS assay evaluates changes in activities of exogenous, chimeric NR-Gal4 proteins. […] At the end of 24 hour incubation, total RNA was isolated using TriZol reagent (Invitrogen). The isolated RNA is then reverse-transcribed using oligo(dT) primer and Mo-MLV reverse transcriptase (Invitrogen) with DNAse I (Ambion) treatment for 30 min. The one-tenth of the produced cDNA was amplified by PCR using Taq DNA polymerase (Invitrogen) and two reporter sequence-specific primers. The PCR products were fluorescently labeled by primer extension with 6-arboxyfluorescein (6-FAM) 5'-labeled reporter sequence-specific primer (2 min at 95 C, 20 s at 68 C and 10 min at 72 C) and these products were digested with 5U of HpaI (New England Biolabs) for 2h at 37 C. The fragments were purified using Qiaquick PCR columns (Qiagen), analyzed on an ABI 3130xL genetic analyzer (Applied Biosystems) with peak positions identified by using a set of X-rhodamine (ROX)-labeled MapMarker1000 molecular weight standards (BioVentures). The raw capillary electrophoresis data was processed using Attagraph software (Attagene).
On to `Cc1ccccc1CO[C@@H]1C[C@@]2(C(C)C)CC[C@]1(C)O2`, for which the AC50 is 21.4 µM (active).
For `CC(C)(O)C(=O)Nc1ccc([N+](=O)[O-])c(C(F)(F)F)c1`, the AC50 is 31.2 µM (active) and the result was inactive.
On to `CCCN(CCC)N=O`, for which the call was inactive.
As to `CC(c1ccc(O)cc1)(c1ccc(O)cc1)c1ccc(O)cc1`, the AC50 is 6.08 µM (active).
As to `ClC1=C(Cl)[C@]2(Cl)[C@@H]3[C@H]4C[C@H]([C@@H]5O[C@H]45)[C@@H]3[C@@]1(Cl)C2(Cl)Cl`, the AC50 was 2.18 µM (active).
On to `CC(C)(c1ccccc1)c1ccc(O)cc1`, for which the AC50 is 2.17 µM (active) and 21.3 µM (active) and 10.6 µM (active); the call was inactive.
In the case of `O=C(N[C@H]1CN2CCC1CC2)c1cc2ccoc2cn1`, the molecule was called inactive.
In the case of `C1CC2OC2CC1C1CO1` (stereo not given), the molecule was called inactive.
`N#Cc1ccc(N(CC(N)=O)CC(F)(F)F)cc1C(F)(F)F`: the molecule was classed as inactive.
Turning to `CCSC(=O)N(CC)C1CCCCC1`, the concentration at half-maximal activity (AC50) was 18.1 µM (active).
Take `Oc1ccc(C(c2ccc(O)cc2)(C(F)(F)F)C(F)(F)F)cc1`: the AC50 was 13.1 µM (active) [middle of 4 runs].
Regarding `CN(C)CCO`, the outcome was inactive.
Take `O=C(O)C(F)(F)C(F)(F)C(F)(F)C(F)(F)C(F)(F)F`: the outcome was inactive.
As for `Clc1ccc(Cl)cc1`, the call was inactive.
In the case of `COS(=O)(=O)OC`, the molecule was called inactive.
Regarding `Clc1ccc(C(c2ccccc2Cl)C(Cl)(Cl)Cl)cc1` (stereo not given), the molecule was classed as inactive; the AC50 is 3.58 µM (active) and 26.9 µM (active) and 15 µM (active).
In the case of `Sc1ccccc1`, the AC50 was 27.1 µM (active) and the outcome was inactive.
Take `CN(C)c1nc(=O)n(C2CCCCC2)c(=O)n1C`: the molecule was classed as inactive.
The same measure, in the same setting: the result for `O=S(=O)(O)C(F)(F)C(F)(F)C(F)(F)C(F)(F)F` reads “inactive”.
`ClC(Cl)=C(c1ccc(Cl)cc1)c1ccc(Cl)cc1`: the molecule was called inactive and the AC50 was 100 µM (active).
`Nn1cnnc1`: the result was inactive.
With `Cc1cc2c3c(c1)C(c1ccccc1)=N[C@@H](NC(=O)c1ccncc1)C(=O)N3CC2`, the concentration at half-maximal activity (AC50) was 5.69 µM (active).
Consider `Cc1cccc([N+](=O)[O-])c1`, for which the molecule was called inactive.
As for `CCNc1nc(NC(C)C)nc(SC)n1`, the AC50 is 50 µM (active).
Take `CC(C)C(=O)OCC(C)(C)C(OC(=O)C(C)C)C(C)C` (stereo not given): the molecule was classed as inactive.
Consider `C=CC(=O)NCNC(=O)C=C`, for which the call was inactive.
On to `O=C(NC(=O)c1cc(F)c(F)cc1Cl)Nc1cc(F)ccc1N1CCC(C(=O)O)CC1`, for which the molecule was classed as inactive.
Take `Oc1c(Cl)c(Cl)c(Cl)c(Cl)c1Cl`: the AC50 was 25.5 µM (active) and 8.06 µM (active) and 8.47 µM (active).
Take `CC1=C2C[C@H]3[C@@H](CC=C4C[C@@H](O)CC[C@@]43C)[C@@H]2CC[C@]12O[C@@H]1C[C@H](C)CN[C@H]1[C@H]2C`: the molecule was called inactive.
In the case of `CCOP(=S)(OCC)SCSC(C)(C)C`, the result was inactive.
With `ClC1=C(Cl)[C@]2(Cl)[C@@H]3[C@@H](Cl)[C@H]4O[C@H]4[C@@H]3C1(Cl)C2(Cl)Cl`, the molecule was classed as inactive.
`CCC(C)(CC)c1cc(NC(=O)c2c(OC)cccc2OC)on1`: the AC50 is 0.977 µM (active).
As for `CO/C=C(/C(=O)OC)c1ccccc1COc1cccc(C(F)(F)F)n1`, the AC50 is 11.9 µM (active).
Regarding `c1cc2ccc3cccc4ccc(c1)c2c34`, the molecule was called inactive.
Consider `CC#Cc1cc(C)nc(Nc2ccccc2)n1`, for which the AC50 is 65.6 µM (active).

One may read the AC50 as the concentration giving half of the maximal activity seen.
